# Screens deposited in PubChem by National Center for Advancing Translational Sciences (NCATS).
# KB-3-1 cytotox = kills parental KB-3-1 adenocarcinoma cells; KB-3-1 viability, CellTiter-Glo ATP luminescence, 72 h; Potency, µM (titrated, usually from 46.1 µM), usual class: cytotoxic; 400,000 compounds, 1.4% hits; AID 1347075; note: % is set by controls: 0 for no effect and ±100 for the full control effect; nearly all actives have a fitted effect of over 60% in size
#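 KB-3-1 cells, DMEM (no phenol red) + 10% FBS; compound by pin transfer, 72 h, 37 °C. Readout: CellTiter-Glo luminescence after 10 min. Data normalized, curve-fitted.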
# KB-V1 cytotox = KB-V1 MDR subline cytotoxicity. KB-V1 MDR cells viability, CellTiter-Glo, 72 h. Potency, µM (titrated, usually from 46.1 µM), actives largely listed as cytotoxic. 400,000 compounds, 3.4% hits; note: % is set by controls: 0 for no effect and ±100 for the full control effect; nearly all actives have a fitted effect of over 60% in size
#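 Cytotoxicity toward P-gp-expressing KB-V1 cells was determined as loss of CellTiter-Glo luminescence after 72 h at 37 degrees C. Compounds were tested in quantitative HTS format across a concentration range, with curves fitted to normalized data.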
# HT1080 IDH1KD tx = toxicity to HT-1080 IDH1 knockdown cells (counter line) | Potency, µM (highest dose often 46.1 µM), for inactives: top-dose activity, negative = toxicity, most hits filed as cytotoxic | AID 686971 | 360,000 compounds, 2% hits | HT-1080 IDH1 knockdown viability, ATP luminescence, 48 h;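 note: 0% = DMSO wells and -100% = cell-free medium wells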
#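 Luminescent ATP read-out (CellTiter-Glo, 10 min at room temperature) after 48 h compound exposure at 37 °C gave viability of IDH1-knockdown HT-1080 cells. Activity was normalised to DMSO and cell-free wells, then fitted as concentration-response curves.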
# MCF10A rereplic = induces DNA re-replication in MCF 10a normal breast cells. Potency, µM (top dose mostly 46.1 µM), without a hit: top-dose activity, positive = re-replication, hits mostly activators. MCF 10A DNA re-replication, Hoechst nuclear intensity, 48 h. 350,000 compounds, 2.9% hits; note: % of control where 0% means no effect; nearly all actives have a fitted effect of over 50% in size
# SW480 rereplic = inducers of DNA re-replication in SW480 colon cancer cells; AID 624297; SW480 DNA re-replication, Hoechst DNA content imaging, 48 h; 340,000 compounds, 1.8% hits; Potency, µM (series often up to 46.1 µM), for inactives: top-dose re-replication activation, most hits filed as activators; note: % of control where 0% means no effect; nearly all actives have a fitted effect of over 55% in size
#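 DNA re-replication was detected as more nuclei of elevated Hoechst intensity after 48 hr exposure to compound (23 nL pinned per well of 250 cells).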
# HT1080NT lethal = kills 2HG-producing HT-1080-NT fibrosarcoma cells. HT-1080-NT fibrosarcoma viability, CellTiter-Glo ATP luminescence, 48 h. Potency, µM (series often up to 46.1 µM), for inactives: at the top dose activity, negative = less viability, actives largely listed as cytotoxic. 360,000 compounds, 1.6% hits;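 note: NT is the 2HG producing partner of a matched IDH1 knockdown line; 0% = DMSO-treated cells and -100% = media-only wells without cells; nearly all actives have a fitted effect of over 55% in size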
#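 Fibrosarcoma NT cells, 750 per well in 5% FBS RPMI, were exposed to compound for 48 hours. Viability: CellTiter-Glo luminescence.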
# An asterisk follows results filed as active; i = inactive; ? = inconclusive; . = no result shown; [ ] = another dose, or the depositor's remark. This is a sample that favours compounds with a hit; in the whole collection about 8% have one here. Calls come from the whole dose curve; as a rule, active = well fitted curve in the direction sought with a large enough effect; inconclusive = small, poorly fitted or top-dose-only effect, or another doubt; inactive = no such curve, though single readings can be large; an effect the other way counts as inactive or inconclusive. Potency is the fitted concentration of half-maximal effect.
SMILES,KB-3-1 cytotox,KB-V1 cytotox,HT1080 IDH1KD tx,MCF10A rereplic,SW480 rereplic,HT1080NT lethal
Cc1oc2ncn(CC(C)C)c(=O)c2c1C(=O)N1CCN(c2ccc(F)cc2)CC1,i,i,.,.,.,.
COc1ccc(NCC(=O)N/N=C/c2c(C)nn(Cc3ccccc3)c2Cl)cc1,i,11.6µM*,10.7%,7.2%,-0.2%,6.0%
Cc1nnc(SC2CC(=O)N(c3ccccc3)C2=O)s1 (configuration not stated),i,?,22.4%,?,?,17.1%
C=CC(=O)N=c1sc2ccccc2n1-c1ccccc1,14.6µM*,7.31µM*,10.3µM*,?,3.26µM*,13µM*
O=C(COc1ccccc1C(=O)Nc1ccccc1)Nc1cccc([N+](=O)[O-])c1,?,i,.,.,.,.
COC(=O)c1ccc(NC(=O)CCNS(=O)(=O)c2cccc3nsnc23)cc1,i,i,.,.,.,.
CCOC(=O)c1cccc(NC(=O)CSc2nnc(COc3ccccc3)n2CC)c1,i,11.6µM*,-4.7%,?,1.0%,5.0%
Nc1nc(Nc2ccc(Cl)cc2)nc(NCc2ccco2)c1[N+](=O)[O-],i,16.4µM*,18.4µM*,?,-122.3%,?
O=C(C[C@H]1C[C@H](C(=O)N2CCOCC2)[C@@]2(CCC3CCCC3)c3[nH]c4cc(-c5ccco5)ccc4c3CCN2C1=O)NCC12CC3CC(CC(C3)C1)C2,?,i,-18.6%,-3.3%,5.6%,-1.4%
OC(c1ccccc1)(c1nc(-c2ccc(F)c(Cl)c2)cs1)C(F)(F)F (configuration not stated),i,i,18.4µM*,.,.,?
Cc1cc(NC(=O)NC(=O)c2ccccc2F)no1,?,i,-2.2%,0.0%,-4.6%,8.3%
Oc1ccccc1N1CCN(c2ncnc3scc(-c4ccccc4)c23)CC1,?,?,?,20.6µM*,?,?
COC(=O)[C@@]12C[C@@H](CC(=O)NCc3cccs3)C(=O)N(Cc3ccc4c(c3)OCO4)C1=CCC(C)(C)C2,i,?,?,.,.,?
Cn1cc(/C=C/c2ccc3ccccc3n2)c2ccccc21,?,i,.,.,.,.
Nn1cnnc1N/N=C\c1ccc(-c2ccccc2[N+](=O)[O-])o1,7.31µM*,2.06µM*,-24.2%,?,1.7%,-23.2%
Cc1cc(Cl)ccc1NC(=O)CN1C(=O)COc2ccc(S(=O)(=O)Nc3ccccc3)cc21,i,i,.,.,.,.
COc1ccc2nc(-c3ccccc3)cc(C(=O)OCC(=O)N3CCCCC3)c2c1,?,?,-8.3%,-3.6%,20.6µM*,-9.9%
CCOC(=O)C1(Nc2nccs2)Sc2ccccc2NC1=O (configuration not stated),5.8µM*,?,8.2µM*,13µM*,14.6µM*,10.3µM*
Cc1cc(C)c(NC(=O)CSc2ccc(-c3sc(-c4ccccc4)nc3C)nn2)c(C)c1,i,i,.,.,.,.
Fc1ccccc1/C=C1\CCCC2=C1Nc1nnnn1C2c1ccccc1F (configuration not stated),i,i,10µM*,?,16.2%,12.6µM*
CC(=O)c1c(N2CCN(c3ccc(F)cc3)CC2)nc(=S)n(Cc2ccccc2)c1C,23.1µM*,?,-25.4%,?,?,-18.2%
Cn1c(=O)c2cc(NC(=O)NCCc3cccs3)ccc2n1-c1ccc(C(C)(C)C)cc1,i,i,-24.7%,.,.,-5.6%
COc1ccc(OCCOc2ccc(S(=O)(=O)N3CCCC3)cc2[N+](=O)[O-])cc1,?,14.6µM*,-0.7%,19.0%,2.0%,-1.6%
Cc1cc(-n2c(SCC(=O)Nc3ccc(Br)cc3)nc3n[nH]c(C)c3c2=N)ccc1Cl,?,i,-4.1%,3.26µM*,18.4µM*,0.9%
COc1ccc(CCNC(=O)C(C)n2nc(C)c3c(C)n(-c4ccc(C)cc4)nc3c2=O)c(OC)c1 (configuration not stated),i,i,-25.3%,-1.2%,?,20.6µM*
SMILES,KB-3-1 cytotox,KB-V1 cytotox,HT1080 IDH1KD tx,MCF10A rereplic,SW480 rereplic,HT1080NT lethal
COCCCNC(=O)/C(C#N)=C/c1c(N2CCN(c3ccccc3)CC2)nc2ccccn2c1=O,i,?,2.5%,20.6µM*,9.2µM*,4.8%
Cc1cc(C)cc(Nc2ccc([N+](=O)[O-])nc2[N+](=O)[O-])c1,i,i,13.6%,-2.4%,12.6%,2.2%
O=C(CN1C(=O)/C(=C/c2ccccc2F)SC1=S)NC1C=CS(=O)(=O)C1 (configuration not stated),i,?,13.2%,8.1%,-2.9%,14.0%
C[C@@]12C(=O)OC(=O)[C@]1(C)[C@H]1CC[C@@H]2O1,.,.,.,?,2.0%[20.6 µM],.
CCN1/C(=C/c2ccc3cc(C)ccc3[n+]2C)Sc2ccc3sccc3c21,i,i,?,?,?,16.4µM*
Cc1cccc(/C=N\NC(=O)c2ccc(Cl)cc2)c1O,?,?,3.26µM*,13.0%,?,?
CC1CCCN(CC(=O)Nc2ccc(S(=O)(=O)N3CCCCC3)cc2)C1 (configuration not stated),i,i,7.6%,8.7%,?,7.8%
COc1ccc(-c2ccc(NS(=O)(=O)c3cccc(Cl)c3)cc2)nn1,i,i,.,.,.,.
COc1ccccc1-n1cnc(N)c1C(=O)c1ccccc1,i,i,25.9µM*,?,14.6µM*,?
COc1ccc(-c2nc(N3CCCC3)[nH]c(=O)c2C#N)cc1,?,i,2.1%,?,-9.2%,4.9%
Cc1sc2nc(SCC(=O)N(C)c3ccccc3)n(C)c(=O)c2c1C,i,?,12.0%,4.8%,25.8%,-7.1%
CCc1nc(SCC(=O)N2CCN(c3ccccc3)CC2)c2oc3ccccc3c2n1,i,13µM*,-17.3%,9.2µM*,-1.6%,7.4%
COc1cc(CN(C(=O)COc2ccc(Cl)cc2)c2ccccn2)cc(OC)c1OC,i,i,.,.,.,.
COc1ccccc1C1CC(=O)NC(C)=C1C(=O)OC(C)C (configuration not stated),i,?,0.9%,-0.9%,5.3%,7.0%
COc1ccc(Nc2ncnc3c2cnn3-c2ccc(C)cc2)cc1Cl,i,i,.,.,.,.
CCOC(=O)N1CCN(C(=O)c2sc3nc(-c4ccc(F)cc4)cn3c2C)CC1,i,7.31µM*,7.2%,2.4%,-5.4%,5.2%
COCCOC(=O)c1[nH]c2c(c1C)C(=O)CC(c1ccccc1)C2 (configuration not stated),0.92µM*,0.731µM*,1.3µM*,5.8µM*,7.31µM*,1.64µM*
COc1ccc(NC(=O)COc2cc(C)cc(C)c2)cc1S(=O)(=O)N1CCCCC1,?,18.4µM*,?,20.6µM*,5.8µM*,?
O=C(Nc1ccc(S(=O)(=O)NC2=NCCCCC2)cc1)c1ccc([N+](=O)[O-])s1,6.51µM*,?,?,?,13µM*,?
Cn1c(N2CCN(C(=O)Nc3ccc(F)cc3)CC2)nc2ccccc21,i,18.4µM*,18.5%,8.1%,0.3%,21.6%
